Several values for one entry are separate records, joined by “and”; a condition that tells them apart may be missing. Identical values can stand only once. About 1,300 (0.54%) of roughly 240,000 compounds were called active. Roughly 1% stayed inconclusive and do not appear here. Shown is part of a subset that was picked to be rich in actives. The source holds several records for some structures; these can differ, active in one and inactive in another. A number with no mark means an inactive call. Calls come from the whole dose curve; as a rule, active = well fitted inhibition curve with a large enough effect; inconclusive = small, poorly fitted or top-dose-only effect; inactive = flat fitted curve, though single readings scatter.
biological target: ATP-dependent DNA helicase Q1 (Homo sapiens) (UniProt P46063); assay: qHTS Assay for Inhibitors of RecQ-Like Dna Helicase 1 (RECQ1); details: RECQ1 DNA unwinding, red fluorescence kinetic read; series mostly up to 57.3 µM; activity, negative = inhibition: at the top concentration; note: nearly all actives have a fitted effect of over 30% in size
Sequence (P46063 whole entry, looked up): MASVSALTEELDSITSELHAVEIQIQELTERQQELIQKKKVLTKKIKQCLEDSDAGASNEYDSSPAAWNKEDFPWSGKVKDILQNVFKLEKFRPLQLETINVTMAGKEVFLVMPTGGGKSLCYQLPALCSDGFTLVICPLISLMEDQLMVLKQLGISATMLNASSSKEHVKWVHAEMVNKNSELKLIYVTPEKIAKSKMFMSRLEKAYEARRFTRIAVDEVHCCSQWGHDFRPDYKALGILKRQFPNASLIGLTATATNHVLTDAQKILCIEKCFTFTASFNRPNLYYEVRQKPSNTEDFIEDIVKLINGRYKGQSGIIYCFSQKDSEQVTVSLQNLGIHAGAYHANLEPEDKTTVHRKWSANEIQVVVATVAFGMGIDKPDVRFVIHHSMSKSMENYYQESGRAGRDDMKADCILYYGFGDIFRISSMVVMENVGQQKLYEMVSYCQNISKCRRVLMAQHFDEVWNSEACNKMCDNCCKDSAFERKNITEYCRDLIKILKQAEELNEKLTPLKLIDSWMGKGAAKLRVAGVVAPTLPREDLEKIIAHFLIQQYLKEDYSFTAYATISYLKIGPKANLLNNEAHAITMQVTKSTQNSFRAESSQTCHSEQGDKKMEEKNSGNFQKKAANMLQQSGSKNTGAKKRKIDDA
Description: Survival of cells and the faithful propagation of the genome depend on elaborate mechanisms of detecting and repairing DNA damage. Treatment of advanced cancer relies on radiation therapy or chemotherapy, which kill cancer cells by causing extensive DNA damage. It is often found, that cancer cells develop resistance to therapy through enhanced activity of DNA repair functions; this has led to an increased interest in developing drugs that interfere with DNA repair, which could sensitize cancer cells to conventional therapy.
This validation qHTS assay pertains to human RECQ1, which is important in resolving abnormal DNA structures formed during replication or homologous recombination. Shutting down the expression of RECQ1 leads to chromosomal instability and higher radiation sensitivity in cultured cells.
The validation assay was a fluorescence quenching based kinetic qHTS for RECQ1 Helicase DNA unwinding. The activity was measured as ATP-dependent separation of a 20-bp DNA duplex extended by 30-nt single-stranded tails (forked duplex). The forked DNA substrate was tagged with rhodamine fluorophore (carboxytetramethyl rhodamine, TAMRA) and BHQ-2 (Black Hole Quencher 2) dark quencher. Strand separation results in an increase in the fluorescence of TAMRA (excitation 525 nm, emission 598 nm). This substrate construct operates in a red-shifted region where very few compound library members have been noted to fluoresce (PubChem AIDs 593 and 594). An additional feature of the assay is the inclusion of 2.5 ug/ml poly (dIdC), to reduce interference by compounds such as DNA intercalators, a major source of false inhibitors.
Opher Gileadi, Structural Genomics Consortium, University of Oxford
Screening Center PI: Austin, C.P.
Screening Center: NIH Chemical Genomics Center [NCGC]
Three uL of reaction buffer (25 mM Tris-HCl (pH 8.0), 5 mM NaCl, 2 mM MgCl2, 1mM DTT, 0.01% Tween- 20, and 2.5 ug/ml poly(dI-dC), including enzyme (50 nM RECQ1T1), were dispensed into a 1536-well Greiner black assay plate via solenoid-valve based nanoliter dispensers. Compounds (23 nl each in columns 5-48) and control (23 nl each in column 2 as dose-response) were transferred via a Kalypsys pintool equipped with a 1536-pin array. The plates were incubated for 15 min at room temperature, and then 1 ul of substrates (200 nM DNA and 2 mM ATP, final concentrations) was added to start the reaction. The plate was transferred into a ViewLux high-throughput CCD imager where the reaction progress was measured in a discontinuous kinetic mode (two reads spaced 2 hours apart, with intermediate room temperature incubation of the covered assay plate) by using standard red-fluorescence optics (excitation filter 525 nm, emission filter 598 nm). Enzyme-free and vehicle (DMSO) controls were included for signal normalization.
Potency is the fitted concentration of half-maximal effect.

| Compound | Potency | activity, negative = inhibition [%] | outcome |
| --- | --- | --- | --- |
| O=C1NC(=O)N(Cc2ccco2)C(=O)/C1=C\c1ccc(-c2ccc(F)cc2)o1 | 25.1 µM (active) | – | – |
| O=C1NC(=O)N(CCc2ccc(F)cc2)C(=O)/C1=C/C=C/c1ccccc1 | – | -7.01 | – |
| CC(C)CC(C)Nc1ccc(Nc2ccccc2)cc1 (stereo unspecified) | – | -4.48 | – |
| N#CC(C#N)=Cc1cc(O)c(O)c([N+](=O)[O-])c1 | 31.6 µM (active) | – | – |
| CCN(CC)c1nc(C)cc(OP(=S)(OC)OC)n1 | – | -4.04 | – |
| CC(C)(C)c1ccc(CN2C(=O)CN=C(c3ccccc3)c3ccccc32)cc1 | – | – | inactive |
| O=C1CC(=O)N(Cc2ccccc2)C(=O)N1CCCCCCN1C(=O)CC(=O)N(Cc2ccccc2)C1=O | 7.94 µM (active) | – | – |
| O=C(CN1CCCC1=O)NCCc1ccccc1 | – | 3.98 | – |
| CO[C@H]1[C@@H](O)[C@@H](C)O[C@H](O[C@H]2[C@H](Oc3cccc4c(O)c5c(=O)oc6ccc(C)c7c(=O)oc(c34)c5c67)O[C@H](C)[C@H](O)[C@@H]2O)[C@@H]1O | – | -27 | – |
| COc1cccc(N2C(=O)NC(=O)/C(=C\c3ccc([N+](=O)[O-])s3)C2=O)c1 | 22.4 µM (active) | – | – |
| Cc1c(C(=O)O)cccc1-n1c(C)cc(/C=C2\C(=O)NC(=O)N(c3ccc4c(c3)OCO4)C2=O)c1C | – | -6.31 | – |
| CCCCCCCCCCCCN=C(N)N | – | -3.44 | – |
| CCCN(C/C=C/I)C1CCc2ccc(O)cc2C1 (stereo unspecified) | – | 16.7 | – |
| ClCCBr | – | -7.43 | – |
| CC(C)(Cc1c[nH]c2ccc(Cl)cc12)NCCOc1ccccc1OCC1CC1 | inactive | – | – |
| CC(=O)[O][Sn]([c]1ccccc1)([c]1ccccc1)[c]1ccccc1 | – | -18.8 | – |
| CN(C)C[C@H]1CCCC[C@]1(O)c1cccc(O)c1 | – | -4.76 | – |
| O=C(OCC1O[C@@H](OC(=O)c2cc(O)c(O)c(O)c2)[C@@H](OC(=O)c2cc(O)c(O)c(O)c2)[C@@H](OC(=O)c2cc(O)c(O)c(O)c2)[C@@H]1OC(=O)c1cc(O)c(O)c(O)c1)c1cc(O)c(O)c(O)c1 (stereo partly specified) | 0.112 µM (active) | – | – |

| Compound | Potency | activity, negative = inhibition [%] | outcome |
| --- | --- | --- | --- |
| C=CCN1CCC2(C)c3cc(O)ccc3CC1[C@@H]2C (stereo partly specified) | – | -14.3 | – |
| CC(C)(C)C(O)(CCc1ccc(Cl)cc1)Cn1cncn1 (stereo unspecified) | – | -5.08 | – |
| O=C1CCc2cccc3c2N1CC3 | – | -9.06 | – |
| C[C@@H]1C[C@H]2CC[C@H](O2)[C@H](C)C(=O)O[C@@H](C)C[C@@H]2CC[C@@H](O2)[C@@H](C)C(=O)O[C@H](C)C[C@H]2CC[C@H](O2)[C@H](C)C(=O)O[C@@H](C)C[C@@H]2CC[C@@H](O2)[C@@H](C)C(=O)O1 | – | -2.94 | – |
| Nc1ccc(-c2ccc(N)c(N)c2)cc1N | – | -4.18 | – |
| CC[C@]1(O)C(=O)OCc2c1cc1n(c2=O)Cc2cc3ccccc3nc2-1 | – | -18.3 | – |
| CC[N+](C)(CC)CCC[n+]1c(-c2ccccc2)c2cc(N)ccc2c2ccc(N)cc21 | 11.2 µM (active) and 35.5 µM (active) | – | – |
| C[C@H]1C/C=C/[C@@H]2[C@@H]3O[C@]3(C)[C@@H](C)[C@H]3[C@H](Cc4ccccc4)NC(=O)[C@]32OC(=O)O/C=C/[C@](C)(O)C1=O | – | 6.24 | – |
| CN(C)[C@@H]1C(=O)C(C(N)=O)=C(O)[C@@]2(O)C(=O)C3=C(O)c4c(O)cccc4[C@@](C)(O)C3CC12 (stereo partly specified) | – | -0.266 | – |
| N#CCCCl | inactive | – | – |
| N#Cc1cc(Br)c(O)c(Br)c1 | – | 15.8 | – |
| CCCCC#N | – | 11.1 | – |
| CC(C)(c1ccc(OC[C@@H]2CO2)cc1)c1ccc(OC[C@H]2CO2)cc1 | – | -8.34 | – |
| CO[C@@H]1C[C@@H](C[C@H]2CC[C@H](C)[C@@H]([C@@H](C)C(=O)O)O2)O[C@]2(O[C@](C)([C@H]3CC[C@@](C)(C4OC([C@H]5O[C@@](O)(CO)[C@H](C)C[C@@H]5C)C[C@@H]4C)O3)C[C@H]2C)[C@@H]1C (stereo partly specified) | – | – | inactive |
| CN[C@@H]1C[C@H]2O[C@@](C)([C@@H]1OC)n1c3ccccc3c3c4c(c5c6ccccc6n2c5c31)C(=O)NC4 | 35.5 µM (active) | – | inactive [at 11.5 µM] |
| C[C@]12O[C@H](C[C@@]1(O)C(=O)O)n1c3ccccc3c3c4c(c5c6ccccc6n2c5c31)CNC4=O | – | -8.07 | – |
| COc1ccc2[nH]cc(CCNCc3ccc(Br)cc3)c2c1 | – | -1.04 | – |

From PubChem BioAssay AID2549 (National Center for Advancing Translational Sciences (NCATS), 2010)
